SMILES strings stand for the structures. This is part of a sample that, as a whole, favours compounds with a hit. Of some 83,000 tested, about 20% had one in any assay.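 Growth was measured after 48 h exposure to one concentration of compound in 96-well plates. Values under 10 count as active.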 Values without a mark were called inactive. Activity calls are given as the source filed them.

In PubChem BioAssay (NCI) one finds growth data, which are given here for eight compounds.

Some test systems named below: NCI-H23 lung; NCI-H226 lung; NCI-H322M lung; HOP-62 NSCLC; NCI-H460 lung; HOP-92 NSCLC; NCI-H522 lung; A549/ATCC NSCLC; 786-0 renal; COLO 205 colon; DU-145 prostate; K-562 leukemia; MALME-3M melanoma; MDA-MB-231 breast; RXF 393 renal; SF-268 CNS; SF-295 CNS; SF-539 CNS; UACC-257 melanoma; M14 melanoma.
Test in all cases: NCI-60 one-dose screen, 48 h (100 = growth as untreated, 0 = no growth, -100 = all killed)
Common to all, as to conditions: 10 µM unless noted

For `O=C(OCc1ccc2c(Br)cc(Br)c(O)c2n1)N1CCN(C(=O)c2cc3ccccc3[nH]2)CC1`, the growth was 39.4% in the test on NCI-H23 lung; 39.5% with NCI-H226 lung; 44.9% with NCI-H322M lung; 23.3% in the test on HOP-62 NSCLC; 12% in the test on NCI-H460 lung; 25.7% in the test on HOP-92 NSCLC. Moreover, the growth with NCI-H522 lung is 37.5%; in the test on A549/ATCC NSCLC it was 12.7%; in the test with 786-0 renal, 49.3%; in the test with COLO 205 colon, 50.6%; with DU-145 prostate, 48.9%; with K-562 leukemia, 21.7%. In addition, the growth in the test on MALME-3M melanoma was 51.5%; in the test with MDA-MB-231 breast, 46.3%; in the test on RXF 393 renal, 41%; with SF-268 CNS, 31.6%; with SF-295 CNS it was 21.3%; with SF-539 CNS, 47.9%. Moreover, the growth with UACC-257 melanoma is 31.5%; in the test on M14 melanoma, 30%.

On to `CCN1CCN(C(=O)[C@]23CC[C@@H](C)[C@H](C)[C@@H]2C2=CC[C@@H]4[C@@]5(C)C/C(=C/c6ccncc6)C(=O)C(C)(C)[C@@H]5CC[C@@]4(C)[C@]2(C)CC3)CC1`, for which the growth was 20.8% in the test on NCI-H23 lung; 24.7% in the test with NCI-H226 lung; 53.2% in the test on NCI-H322M lung; 33.2% in the test on HOP-62 NSCLC; -6.85% (active) with NCI-H460 lung; 45.2% in the test with HOP-92 NSCLC. Further, the growth is 23.4% in the test on NCI-H522 lung; 25.5% in the test on A549/ATCC NSCLC; 19.6% with 786-0 renal; -15.6% (active) in the test with COLO 205 colon; 41.8% with DU-145 prostate; 9.31% (active) in the test with K-562 leukemia. In addition, the growth in the test on MALME-3M melanoma was -9.75% (active); in the test on MDA-MB-231 breast, 2.96% (active); with RXF 393 renal, -18.7% (active); in the test on SF-268 CNS, 49%; in the test with SF-295 CNS, 28.5%; in the test on SF-539 CNS, -80.2% (active). The growth in the test with UACC-257 melanoma was 25.6%; in the test with M14 melanoma it was 25.4%.

As for `Oc1ccc(C2OCCO2)c2cccnc12`, the growth in the test on NCI-H23 lung is 33%; with NCI-H226 lung, 23.4%; with NCI-H322M lung it was 92.5%; with HOP-62 NSCLC it was 51.6%; in the test on NCI-H460 lung, 68.1%; with HOP-92 NSCLC, 68.8%. In addition, the growth in the test with NCI-H522 lung was 92.9%; in the test on A549/ATCC NSCLC, 56.3%; in the test with 786-0 renal, 97.9%; in the test with COLO 205 colon it was 63.7%; with DU-145 prostate it was 56.7%; with K-562 leukemia, 17.3%. Further, the growth in the test on MALME-3M melanoma was 49%; with MDA-MB-231 breast, 46.6%; in the test with RXF 393 renal it was 77%; in the test with SF-268 CNS, 31.1%; with SF-295 CNS it was 86.9%; in the test with SF-539 CNS, 36%. Also, the growth with UACC-257 melanoma is 79.2%; in the test on M14 melanoma it was 25.8%.

As to `Cc1cc2c(C(C)C)c(O)c(O)c(/C=N/O)c2c(O)c1-c1c(C)cc2c(C(C)C)c(O)c(O)c(/C=N/O)c2c1O`, the growth in the test on NCI-H23 lung was 27.3%; in the test with NCI-H226 lung it was 33.2%; in the test with NCI-H322M lung, 35.9%; in the test with HOP-62 NSCLC it was 11.8%; in the test with NCI-H460 lung it was 2.59% (active); with HOP-92 NSCLC, 8.85% (active). In addition, the growth with NCI-H522 lung was -25.7% (active); in the test with A549/ATCC NSCLC, 4.66% (active); in the test with 786-0 renal, 22.2%; in the test on COLO 205 colon, 2.49% (active); with DU-145 prostate it was -93.8% (active); with K-562 leukemia, -9.09% (active). Also, the growth with MALME-3M melanoma is 51%; in the test on MDA-MB-231 breast it was 25.5%; with RXF 393 renal, -1.98% (active); in the test on SF-268 CNS, 26.3%; with SF-295 CNS, 16.7%; in the test on SF-539 CNS, -11.3% (active). Moreover, the growth was 11.6% with UACC-257 melanoma and 7.91% (active) with M14 melanoma.

Consider `N#Cc1c(-c2ccc(Cl)cc2)nc(NN=Cc2cccc(Cl)c2)nc1N1CCOCC1`, for which the growth with NCI-H23 lung was 101%; in the test with NCI-H226 lung it was 91.6%; with NCI-H322M lung it was 88.7%; in the test with HOP-62 NSCLC, 92.7%; in the test with NCI-H460 lung it was 91.6%; in the test with HOP-92 NSCLC it was 89.3%. Further, the growth with NCI-H522 lung was 94.5%; in the test with A549/ATCC NSCLC, 81.9%; in the test on 786-0 renal, 70.1%; with COLO 205 colon it was 61%; in the test with DU-145 prostate it was 76%; with K-562 leukemia it was 35.1%. The growth is 131% in the test on MALME-3M melanoma; 90.6% in the test with MDA-MB-231 breast; 61.4% with RXF 393 renal; 90.3% in the test with SF-268 CNS; 102% in the test with SF-295 CNS; 79.1% in the test with SF-539 CNS. Further, the growth was 100% with UACC-257 melanoma and 84.6% in the test on M14 melanoma.

Regarding `CCN1CCN(c2nc(NNC(=O)c3ccc(OC)cc3)nc(N3CCN(C(c4ccccc4)c4ccccc4)CC3)n2)CC1`, the growth in the test on NCI-H23 lung was 53.3%; in the test on NCI-H226 lung, 71.9%; in the test with NCI-H322M lung, 84.1%; in the test on HOP-62 NSCLC, 83.6%; in the test with NCI-H460 lung, -6.88% (active); in the test with HOP-92 NSCLC it was 58.7%. For the same compound, the growth in the test on NCI-H522 lung was 85.3%; with A549/ATCC NSCLC, 64.4%; in the test with 786-0 renal, 22.9%; with COLO 205 colon it was -8.98% (active); in the test on DU-145 prostate, 72.2%; with K-562 leukemia, 14%. Moreover, the growth was -63.7% (active) with MALME-3M melanoma; 82.9% with MDA-MB-231 breast; 55.7% with RXF 393 renal; 81.8% in the test on SF-268 CNS; 71.3% in the test on SF-295 CNS; 73.2% with SF-539 CNS. Besides, the results for the growth in the test on UACC-257 melanoma and with M14 melanoma were 10.3% and -40.5% (active), respectively.

Regarding `CN1C(=O)N(C)C2C1NN=c1s/c(=C\c3ccccc3F)c(=O)n12` (stereo not given), the growth in the test with NCI-H23 lung was 33.1%; in the test on NCI-H226 lung, 57.8%; with NCI-H322M lung it was 37.3%; in the test with HOP-62 NSCLC, 32.9%; in the test on NCI-H460 lung it was 3.14% (active); in the test with HOP-92 NSCLC, 76.8%. Besides, the growth with NCI-H522 lung is -8.56% (active); with A549/ATCC NSCLC it was 21%; with 786-0 renal, 36%; with COLO 205 colon, 8.94% (active); with DU-145 prostate it was 15.9%; in the test on K-562 leukemia, 9.52% (active). Besides, the growth in the test with MALME-3M melanoma was 44.9%; in the test on MDA-MB-231 breast, 13.2%; in the test on RXF 393 renal, -6.27% (active); in the test on SF-268 CNS, 65.5%; in the test with SF-295 CNS, 14.6%; with SF-539 CNS, -23.8% (active). Further, the growth in the test with UACC-257 melanoma was 54.5%; with M14 melanoma, 9.53% (active).

`CN1CCN(Cc2ccc(NC(=O)c3cncc(C#Cc4cnc(N)c5ccc(C#N)cc45)c3)cc2C(F)(F)F)CC1`: the growth in the test on NCI-H23 lung is -22% (active); in the test on NCI-H226 lung it was -35.1% (active); in the test with NCI-H322M lung it was 26.6%; in the test with HOP-62 NSCLC it was 2.55% (active); in the test with NCI-H460 lung it was -49.3% (active); in the test on HOP-92 NSCLC, -15.2% (active). Also, the growth in the test with NCI-H522 lung is 5.63% (active); in the test with A549/ATCC NSCLC, -53% (active); in the test on 786-0 renal it was -71.8% (active); in the test with COLO 205 colon, -71.9% (active); in the test on DU-145 prostate it was -7.64% (active); in the test with K-562 leukemia, 0.252% (active). In addition, the growth in the test on MALME-3M melanoma is -72.6% (active); with MDA-MB-231 breast it was -81.7% (active); in the test on RXF 393 renal it was -90.7% (active); in the test with SF-268 CNS, -69.4% (active); with SF-295 CNS, 38.8%; in the test with SF-539 CNS, -57.6% (active). Also, the values for the growth in the test with UACC-257 melanoma and in the test on M14 melanoma were 6.11% (active) and -83.9% (active), respectively.
